Bioassay records as filed in PubChem.
Compounds with a hit are over-represented: about 20% of the library has one in this group of screens.
Pf growth 96h = P. falciparum growth inhibition at 96 hours | P. falciparum luciferase reporter growth, 96 h | Potency, µM (top dose mostly 28.7 µM), for inactives: top-dose activity change, negative = inhibition, hits mostly inhibitors | actives 6.9% (n = 320,000); also: potency is read from the fitted curve at half-maximal effect; % is scaled to controls: 0 for no effect and ±100 for the full control effect
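Readout is luminescence from an integrated firefly luciferase in P. falciparum. Red cells, 2% hematocrit and 0.05% parasitemia final, were cultured with compound through two parasite generations (96 hours) at 37 C, 5% CO2.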
CHX counter = counter-screen hit for Shiga toxin inhibitors, cycloheximide | cell reporter, cycloheximide protein synthesis inhibition counterscreen | max response, % | actives 12% (n = 300,000); in the data active = max response mostly above about 13%, no sharp cut-off; inactive = mostly below about 14%; also: read at 38.3 µM for the half of the compounds with a filed dose; 0% is about no effect
Pf growth 48h = inhibits P. falciparum growth in the first generation, 48 h | actives 5.9% (n = 310,000) | Potency, µM (highest dose often 28.7 µM), for inactives: top-dose activity change, negative = inhibition, most hits filed as inhibitors | P. falciparum luciferase growth in erythrocytes, 48 h | AID 504832; also: potency is read from the fitted curve at half-maximal effect; % is scaled to controls: 0 for no effect and ±100 for the full control effect
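Read-out is firefly luciferase luminescence from an integrated reporter in P. falciparum, so falling signal marks reduced parasite growth. Infected erythrocytes were at 2% hematocrit and 0.1% parasitemia (final) in Albumax-supplemented RPMI 1640.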
HCMV inh = inhibitors of human cytomegalovirus; HFF cells, HCMV-luciferase reporter, 72 h; hits give low values; activity change, negative = inhibition, % at 57.5 µM; actives 4.5% (n = 410,000); in the data active = activity change below about -60%; inconclusive = no clear call, values can overlap the other calls; inactive = above about -39%; also: % is scaled to controls: 0 for no effect and ±100 for the full control effect
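Inhibition of viral replication was scored as loss of reporter luminescence in HFFs infected with HCMV-luciferase (MOI 1 PFU/cell) for 72 h; compounds tested at 2 doses, normalized to buffer and Salinomycin controls.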
Shiga inhibitor = inhibitors of Shiga toxin in Vero cells | actives 9.2% (n = 290,000) | Vero cells, Shiga toxin protein synthesis inhibition reporter | AID 2315 | inhibition, % at 38.7 µM; in the data active = inhibition mostly above about 28%, no sharp cut-off; inactive = mostly below about 43%; also: 0% is about no effect
* = called active by the depositor; ? = inconclusive; · = no result shown; + = active, no number; [ ] = remark or other dose. Unless noted, calls follow the shape of the dose curve; as a rule, active = well fitted inhibition curve with a large enough effect; inconclusive = small, poorly fitted or top-dose-only effect, or another doubt; inactive = no such curve, though single readings can be large or run the other way.

SMILES	Pf growth 96h	CHX counter	Pf growth 48h	HCMV inh	Shiga inhibitor
COc1ccc(O)c(C(=O)c2cc(C#N)c(=O)n(-c3ccc(Cl)cc3)c2)c1	5.9µM*	6	7.4µM*	-33	-1
CCOc1ccccc1NC(=O)C(c1ccccc1)N1Cc2ccccc2C1=O (centres undefined)	·	·	·	-12	·
CCCc1nn(C)c(C(=O)Nc2ccc3ccccc3c2)c1Cl	112%	49*	67%	57	54*
Nc1cc(C(=O)O)ccc1Nc1ccccc1	12%	8	32%	73	14
Cc1cc(N2CCOCC2)nc(-c2ccc([N+](=O)[O-])cc2)n1	82%	7	15%	37	-11
Cc1cnc(C(=O)N2CCN(S(=O)(=O)c3ccc4ccccc4c3)CC2)cn1	9.3µM*	5	·	41	27
COC(=O)C1=C(O)/C(=C\c2sccc2C)N=C1C	27%	27*	-22%	2	17
CC(C)[C@H](NC(=O)OC(C)(C)C)c1cc(C(=O)NCCc2c[nH]c3ccccc23)c(N)s1	·	·	·	-5	·
CN(c1ccccc1)S(=O)(=O)c1cccc(NC(=O)COc2cccc([N+](=O)[O-])c2)c1	-19%	·	13µM*	?	·
Cc1ccc(NC(=O)CCN2CCN(CCO)CC2)cc1C	·	·	·	-1	·
CCO[C@@H]1OC(C(=O)NCc2ccccc2)=C[C@H](c2cn(C(C)=O)c3ccccc23)[C@H]1CCCO	4.1µM*	-2	5.2µM*	27	10
COc1ccc(Oc2ccc(C(F)(F)F)cc2N)cc1	40%	29*	?	15	56*
CC(C)(C)NC(=O)/C=C/c1cccc(C(F)(F)F)c1	-12%	14*	11%	20	16
CCc1ccc(Nc2nnc(SCC(=O)Nc3cccnc3Cl)s2)cc1	?	20*	-23%	11	30*
N#C/C(=C/c1ccc(C(=O)O)cc1)C(=O)Nc1ccccc1	12%	7	10%	-25	-15
COC(=O)NC(NC(=S)Nc1ccccc1OC)C(Cl)(Cl)Cl (centres undefined)	?	-1	?	13	2
Nc1c(C(=O)Nc2ccccc2F)sc2nc(-c3cccnc3)ccc12	31%	3	96%	?	27
Cc1ccc(CNC(=O)c2cc(S(=O)(=O)N3CCCCC3)ccc2N2CCOCC2)cc1	?	·	8.3µM*	-35	·
CCOc1ccc(C(=O)NCC2CCN(CC3CCCCC3)CC2)cc1	5.9µM*	1	42%	36	-5
O=C(O)/C(=C/c1ccco1)c1ccccc1	46%	1	-8%	·	4
COc1ccc([C@H]2C[C@@H](n3cc(C4CC4)nn3)[C@H](O)CN2CC2CCCCC2)cc1	·	·	·	11	·
COc1ccc(NC(=O)c2ccc(COc3ccccc3)o2)c(OC)c1	8.3µM*	3	-8%	-5	-5
COc1ccc(C)cc1S(=O)(=O)N(C)CC(N)=O	10µM*	-3	-7%	-13	11
O=C(CCN1C(=O)c2ccccc2S1(=O)=O)NCc1ccco1	12µM*	-1	18%	-16	-33
Cc1cc(NC(=O)Nc2ccc(Cl)cc2)no1	?	27*	74%	18	·
SMILES	Pf growth 96h	CHX counter	Pf growth 48h	HCMV inh	Shiga inhibitor
COc1ccc(OCc2cc(C(=O)NC3CCc4ccccc43)no2)c(Cl)c1 (centres undefined)	10µM*	0	-20%	-5	-1
O=C(NCC1COc2ccccc2O1)c1ccc(Cl)cc1 (centres undefined)	-13%	16*	161%	86	39
COc1ccc(NC(=O)c2c(C)noc2-c2snnc2C)cc1	2.9µM*	11	13µM*	-32	-15
COc1cccc(C2=CC(c3ccc(OC)c(OC)c3)NC(=S)N2)c1 (centres undefined)	?	0	10µM*	37	11
CS(=O)(=O)N1CCN(c2nc(-c3ccccc3)cs2)CC1	?	27*	20%	18	64
CC(=O)N1CCN(c2ccc(NC(=O)C(c3ccccc3)c3ccccc3)cc2)CC1	-23%	-3	?	-13	-3
CCOC(=O)CNC(=O)CNC(=O)c1ccc(OCC(C)C)cc1	26%	2	15%	5	-13
O=C(Nc1ccc2c(c1)OCO2)c1ccc(Br)c(S(=O)(=O)N2CCCC2)c1	34%	28*	2.6µM*	-35	61*
Cc1cc(C)c2nc(-n3nc(C)cc3N)cc(C)c2c1	100%	26*	205%	69	108*
O=C(O)c1ccccc1C(=O)NC1Cc2ccccc2C1	7%	-2	61%	-10	1
CCOc1ccc(NCc2cccn2-c2nnc(N3CCC(C(=O)NCc4ccccc4Cl)CC3)s2)cc1	·	·	·	-30	·
O=C(NNc1ccc([N+](=O)[O-])cc1)c1ccccc1F	43%	25*	16%	33	21
CCOC(=O)c1ccc(S(=O)(=O)N2CCC(N3CCCCCC3)CC2)cc1	·	·	·	33	·
COc1ccc(CCn2c3c(c(=O)[nH]c2=O)C(NC(=O)c2ccccc2F)(C(F)(F)F)C(=O)N3)cc1OC (centres undefined)	·	·	·	1	·
NNC(=O)c1nc[nH]c1C(=O)Nc1ccccc1[N+](=O)[O-]	69%	-1	0%	20	-9
COc1cccc(NC(=O)C2CCCN(S(=O)(=O)c3cn(C(C)C)cn3)C2)c1 (centres undefined)	·	·	·	8	·
Cc1ccc(C)c(Cn2c(=O)n(CCCCC(=O)NCc3ccccc3Cl)c(=O)c3ccccc32)c1	·	·	·	2	·
Cc1ncc(CO)c(CNc2ccc(Oc3ccccc3)cc2)c1O	74%	3	?	-70*	-3
COc1ccc(CCNC(=O)C2CCCN(S(=O)(=O)c3ccc(F)cc3)C2)cc1OC (centres undefined)	?	-1	?	69	22
COc1cc(-c2nc3n(n2)C(c2ccc(F)cc2)C2=C(CCCC2=O)N3)cc(OC)c1OC (centres undefined)	61%	-4	5.2µM*	41	-15
CCOc1ccc(/C=C/C2=Cc3c(sc(NC(=O)CSc4n[nH]c(N)n4)c3C#N)C(C)(C)C2)cc1	8.3µM*	1	10µM*	-19	-8
COc1ccc(NC(=O)Cn2cc(S(=O)(=O)c3ccccc3)c(=O)c3cc(C)ccc32)cc1Cl	·	·	·	32	·
O=C(O)C1C(c2ccccc2)=C1c1ccc(Br)cc1 (centres undefined)	·	·	·	-10	·
CN1CCN(C(=S)Nc2ccc(Cl)cc2Cl)CC1	22%	16*	·	-34	12
C[C@@H]1CN([C@@H](C)CO)C(=O)c2cc(NC(=O)Nc3ccc(F)cc3)ccc2O[C@@H]1CN(C)Cc1ccc(Oc2ccccc2)cc1	·	·	·	10	·
CCc1noc(C)c1C(=O)N1CCN(c2ccc([N+](=O)[O-])cc2)CC1	·	·	·	38	·
CCOC(=O)C1(C)C=C(Nc2ccc(C)cc2)C(=O)N1c1ccccc1 (centres undefined)	·	·	·	5	·
